# Most compounds without a hit are left out; they make up all but 7.5% or so of the library.
# TSHR antagonist – blocks TSH signaling through the human TSH receptor; P16473; TSHR-expressing cells, TSH-stimulated cAMP HTRF, 2 h; stronger effect = lower value; activity change, negative = inhibition, % at 11.5 µM; 0.2% of 330,000 active;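 active means activity change below a set negative limit, meaning inhibition stronger than a set level, cut at about -70% in these data; inconclusive means activity change between two set negative limits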
#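 Cell-based HTRF cAMP assay; TSHR cells + compound, TSH EC80 (4nM final), 2 h, 37 deg C. Lysis with anti-cAMP cryptate and cAMP-d2, 30 min RT, read 665/620 nm.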
# ELG1 repair inh – blocks ELG1-dependent DNA repair in HEK293T cells; 2.3% of 330,000 active; Potency, µM (top dose mostly 46.1 µM), for inactives: at the highest dose activity change, negative = inhibition, most hits filed as inhibitors; HEK293T ELG1-luciferase reporter, luminescence, 16 h; DNA damage induced by 5-fluorouridine; further: potency means the concentration at half of the fitted maximal effect; nearly all actives have a fitted effect of over 55% in size
#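 Reporter activity after DNA damage by 5-fluorouridine is monitored. Compound-treated cells incubate 16 hr at 37 °C, then ONE-Glo is added for 30 min before luminescence reading.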
# B2AR arrestin – recruits beta-arrestin to the human beta2-adrenergic receptor. 0.02% of 330,000 active. Potency, µM (series often up to 46.1 µM), without a hit: at the highest dose activation, usual class: activators. beta-arrestin recruitment to beta2AR, cell-based reporter. AID 492947;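 further: potency means the concentration at half of the fitted maximal effect; 0% = DMSO controls and full agonism = EC100 isoproterenol or metaproterenol; nearly all actives have a fitted effect of over 65% in size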
# RORgamma inh – ROR gamma (mouse) transcription inhibition. P51450. Drosophila S2 Gal4-RORgamma UAS-luciferase reporter, 20 h. Potency, µM (highest dose often 53.6 µM), for the others: at the top dose activity change, negative = inhibition, usual class: inhibitors. 5.4% of 310,000 active; further: potency means the concentration at half of the fitted maximal effect; nearly all actives have a fitted effect of over 60% in size
# Target sequence (P51450 whole entry, looked up, the tested form may be a part): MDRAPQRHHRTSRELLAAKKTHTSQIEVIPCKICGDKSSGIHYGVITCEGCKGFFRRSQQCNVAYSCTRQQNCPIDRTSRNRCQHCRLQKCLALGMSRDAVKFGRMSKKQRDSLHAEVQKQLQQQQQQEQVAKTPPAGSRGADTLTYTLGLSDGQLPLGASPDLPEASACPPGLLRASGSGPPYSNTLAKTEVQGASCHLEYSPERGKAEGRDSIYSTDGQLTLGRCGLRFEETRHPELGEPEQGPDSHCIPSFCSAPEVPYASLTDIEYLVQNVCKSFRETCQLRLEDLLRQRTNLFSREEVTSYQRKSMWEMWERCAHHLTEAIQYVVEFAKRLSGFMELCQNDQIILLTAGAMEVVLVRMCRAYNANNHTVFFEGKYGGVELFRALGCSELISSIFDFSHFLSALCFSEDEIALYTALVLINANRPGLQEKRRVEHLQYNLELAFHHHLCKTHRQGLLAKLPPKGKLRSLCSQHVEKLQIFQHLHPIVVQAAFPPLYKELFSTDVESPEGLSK
#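 Schneider cells (Drosophila), stable Gal4 DBD–ROR gamma + UAS-luc; 1 hr cmpd preincubation; Cu2+ induction 700 uM final; 20 hr ambient; luminescence.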
# VP16 counter – inhibits Gal4-VP16 luciferase reporter, ROR gamma counter-screen. 3.5% of 310,000 active. Drosophila S2 Gal4-VP16 UAS-luciferase, luminescence, 20 h. Potency, µM (top dose mostly 53.6 µM), without a hit: at the highest dose activity, negative = inhibition, hits mostly inhibitors. AID 2546;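 further: Gal4-VP16 expression switched on by copper sulfate through the metallothionein promoter; potency means the concentration at half of the fitted maximal effect; nearly all actives have a fitted effect of over 50% in size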
# * = called active by the depositor; ? = inconclusive; · = no result shown; [ ] = dose if it differs, or a comment. Unless noted, the call rests on the fitted dose curve; in most records, active means well fitted curve in the direction sought with a large enough effect; inconclusive means small, poorly fitted or top-dose-only effect, or another doubt; inactive means no such curve, though single readings can be large; an effect the other way counts as inactive or inconclusive. Unless noted, on the % scale 0 is the no-effect control and ±100 the full control effect.
SMILES,TSHR antagonist,ELG1 repair inh,B2AR arrestin,RORgamma inh,VP16 counter
CC(=O)c1ccc(-c2cccc([C@H]3[C@@H]4C=CC[C@@H](C)[C@@H]4C(=O)N3Cc3ccccc3)c2)cc1,3,?,0%,3%,-5%
CN(C)CCNC(=O)c1ccccc1-c1cc2ccccc2c(=O)o1,8,1%,0%,13%,-5%
O=C1[C@H]2[C@H]3[C@H](O)[C@H](O)C/C(=N/OCc4ccccc4)[C@H]3CC[C@@H]2C(=O)N1c1cccc(Oc2ccccc2)c1,·,·,·,8%[10 µM],-11%[10 µM]
Cc1nc(SCc2nc3ccccc3[nH]2)c2oc3cc([N+](=O)[O-])ccc3c2n1,2,23µM*,-4%,·,·
O=C1N[C@@H](Cc2c[nH]c3ccccc23)COC(=O)[C@@H](Cc2ccc(F)cc2)C/C=C\C[C@H]1CC(=O)N(CCO)Cc1ccccc1,3,18µM*,-2%,·,·
O=C(N/N=C/C=C/c1ccccc1[N+](=O)[O-])c1ccncc1,-6,-12%,-1%,11µM*,20µM*
N#Cc1cccc(-c2nc3cnc(N4CCOCC4)nc3n(Cc3ccc(F)cc3)c2=O)c1,·,·,·,-11%,0%
Clc1ccc(-n2nnnc2-c2cnc(-c3ccncc3)nc2-c2cccs2)cc1,-9,?,0%,-8%,-19%
CCc1ccc(S(=O)(=O)/N=C2\C=CC(=O)c3ccccc32)cc1,20,?,0%,?,?
CC(C)(C)OC(=O)N1CCCC(C(=O)Nc2ccc(C(=O)N3CCCCC3)cc2)C1 (centres undefined),-12,?,0%,·,·
O=C(NC(=S)Nc1ccccc1N1CCOCC1)c1ccccc1F,-16,2%,0%,13µM*,20µM*
CC1=CC(C)(C)NC(=S)N1c1ccc(C)cc1,8,-27%,0%,1.6µM*,3.5µM*
COc1ccc(NC(=O)c2ccc3c(c2)OCO3)cc1,-16,?,0%,?,?
C[C@@H]1C(=O)O[C@@H]2C[C@]34[C@H]5C[C@@H](C(C)(C)C)[C@@]36[C@@H](OC(=O)[C@@H]6O)O[C@@]4(C(=O)O5)[C@@]12O,·,·,·,-2%[16.9 µM],4%[17 µM]
CC(C)(C)NNC(=S)Nc1ccc(S(=O)(=O)N2CCOCC2)cc1,-2,?,0%,5.6µM*,?
O=C(COC(=O)c1cc[n+]([O-])cc1)Nc1cccc(Br)c1,17,8%,-1%,·,·
COc1ccc(Cc2nc(=S)[nH][nH]2)cc1Br,9,-6%,1%,7.9µM*,?
C/C(=C\C(=S)Nc1ccccc1)Nc1cccc2ccccc12,3,6%,-1%,16µM*,?
CCOc1cc(-c2cc(-c3ccc(C)cc3)nc(N)c2C#N)ccc1O,8,16µM*,0%,10%,-21%
OCCCNC(=S)Nc1ccc2nc(-c3ccccn3)c(-c3ccccn3)nc2c1,1,12%,0%,40%,1%
CCOc1cc(NC(=O)c2cccs2)c(OCC)cc1NC(=O)c1ccccn1,-10,-2%,0%,-9%,-1%
CC(C)Cn1c(-c2cccs2)nc2ccccc21,-6,?,-1%,-27%,?
CSc1nc2ccc3nc(NC(=O)c4ccc(C)cc4)sc3c2s1,-4,11%,0%,-15%,-6%
Cc1ccc(C(=O)NCC(=O)N2CCN(c3cccc(Cl)c3)CC2)s1,-20,11%,3%,·,·
CCc1cc(=O)oc2cc(C)cc(OCC(=O)NCCc3c[nH]c4ccccc34)c12,-15,5.8µM*,1%,12%,-5%
SMILES,TSHR antagonist,ELG1 repair inh,B2AR arrestin,RORgamma inh,VP16 counter
C/C(=N/Nc1nc(C)c(C)s1)c1cccc([N+](=O)[O-])c1,3,-8%,0%,11µM*,?
Cc1cc(-c2ccc(N=Nc3cc(S(=O)(=O)O)c4ccccc4c3N)c(C)c2)ccc1N=Nc1cc(S(=O)(=O)O)c2ccccc2c1N,·,·,·,-2%,-20%
Cc1ccc(Cl)cc1NC(=S)N(Cc1cccnc1)Cc1ccccc1Cl,-3,?,0%,?,25µM*
CC12C=C(/C=C/C=C/c3ccco3)C(C)(C1)C(/C=C/c1ccco1)CC2=O (centres undefined),·,·,·,21%[10 µM],-2%[10 µM]
COC(=O)C1=C[C@@H](C(=O)OC)[C@@H]2C3=C(C(=O)[C@@]2(CC(C)C)NC(=O)c2ccccc2)[C@H](C)n2c(=O)n(-c4ccccc4)c(=O)n2[C@@H]3C1,·,·,·,-5%,7%
CCC(=O)NC(=S)NNC(=O)c1ccc([N+](=O)[O-])cc1,25,6%,0%,?,0%
